Targets with a hit are over-represented here; the source holds about 7,900 in all. About 0.6% of all pairs of compound and target were hits. A number with no mark means an inactive call.
compound: CON(C)C(=O)N1N=C(c2cc(F)ccc2F)S[C@@]1(CCCN)c1ccccc1 [filanesib]; assay: log2 fold change, soluble protein after heating vs DMSO (PISA); higher = thermal stabilisation; K562 cells, 10 uM, 30 min; active = over 0.2 and 3.5 SD of the protein, either way, in both replicates (recomputed)
Procedure, shortened: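 K562 cells at 2×10^6 cells/mL were given 10 μM compound for 30 min. Aliquots then went through 3 min of heating across 48°C-58°C, were pooled, and were extracted in PBS with 0.5% NP-40 at 4°C, and the supernatant after 21,000xg for 90 min was quantified by TMTpro 16plex LC-MS/MS with channel sums equalised. Thermal stability relative to control samples, from duplicates, is given as log2 fold change.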

Chain of UniProt Q8WWC4 (Q8WWC4 whole entry, looked up): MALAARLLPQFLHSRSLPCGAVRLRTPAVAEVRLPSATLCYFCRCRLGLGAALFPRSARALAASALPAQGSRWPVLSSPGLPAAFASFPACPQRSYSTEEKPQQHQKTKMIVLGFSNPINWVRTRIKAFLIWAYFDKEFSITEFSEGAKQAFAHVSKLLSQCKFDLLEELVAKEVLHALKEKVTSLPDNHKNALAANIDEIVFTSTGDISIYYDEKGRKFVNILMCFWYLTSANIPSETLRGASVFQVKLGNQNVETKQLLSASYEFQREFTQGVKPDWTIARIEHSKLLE
Chain of UniProt Q9NVC6 (Q9NVC6 whole entry, looked up): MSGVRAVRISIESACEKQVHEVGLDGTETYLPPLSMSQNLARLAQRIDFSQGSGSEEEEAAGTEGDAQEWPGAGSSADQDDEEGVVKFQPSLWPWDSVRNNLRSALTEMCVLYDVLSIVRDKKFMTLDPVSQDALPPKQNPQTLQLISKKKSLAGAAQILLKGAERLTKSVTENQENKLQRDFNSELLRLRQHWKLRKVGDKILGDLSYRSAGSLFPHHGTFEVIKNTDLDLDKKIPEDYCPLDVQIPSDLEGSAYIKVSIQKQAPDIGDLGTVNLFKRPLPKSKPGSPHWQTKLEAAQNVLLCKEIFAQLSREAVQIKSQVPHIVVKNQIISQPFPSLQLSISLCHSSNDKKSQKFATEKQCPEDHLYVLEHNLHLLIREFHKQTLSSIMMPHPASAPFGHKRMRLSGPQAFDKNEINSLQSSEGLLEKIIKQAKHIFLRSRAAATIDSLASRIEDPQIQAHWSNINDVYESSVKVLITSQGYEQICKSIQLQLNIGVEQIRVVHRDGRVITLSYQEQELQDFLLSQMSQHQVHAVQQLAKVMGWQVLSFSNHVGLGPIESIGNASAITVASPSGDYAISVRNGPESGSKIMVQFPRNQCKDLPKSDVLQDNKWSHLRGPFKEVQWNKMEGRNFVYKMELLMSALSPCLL
Chain of UniProt Q6UWB1 (Q6UWB1 whole entry, looked up): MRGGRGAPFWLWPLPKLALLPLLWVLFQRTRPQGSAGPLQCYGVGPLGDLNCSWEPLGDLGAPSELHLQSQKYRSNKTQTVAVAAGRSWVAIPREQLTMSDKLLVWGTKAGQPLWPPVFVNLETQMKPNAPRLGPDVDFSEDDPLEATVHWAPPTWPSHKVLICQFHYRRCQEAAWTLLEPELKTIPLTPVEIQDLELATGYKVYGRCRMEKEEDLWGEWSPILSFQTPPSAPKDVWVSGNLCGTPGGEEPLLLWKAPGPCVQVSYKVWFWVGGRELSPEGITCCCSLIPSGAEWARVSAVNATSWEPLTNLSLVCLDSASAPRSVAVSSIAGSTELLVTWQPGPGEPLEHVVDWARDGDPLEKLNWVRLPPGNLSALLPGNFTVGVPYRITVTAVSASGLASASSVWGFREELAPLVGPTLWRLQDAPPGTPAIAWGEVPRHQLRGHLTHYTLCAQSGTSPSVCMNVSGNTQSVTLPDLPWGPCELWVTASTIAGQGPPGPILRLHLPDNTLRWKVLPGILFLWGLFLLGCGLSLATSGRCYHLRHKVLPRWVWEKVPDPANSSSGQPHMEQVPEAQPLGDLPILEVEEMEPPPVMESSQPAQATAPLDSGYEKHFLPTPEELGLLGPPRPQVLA
Chain of UniProt Q92604 (Q92604 whole entry, looked up): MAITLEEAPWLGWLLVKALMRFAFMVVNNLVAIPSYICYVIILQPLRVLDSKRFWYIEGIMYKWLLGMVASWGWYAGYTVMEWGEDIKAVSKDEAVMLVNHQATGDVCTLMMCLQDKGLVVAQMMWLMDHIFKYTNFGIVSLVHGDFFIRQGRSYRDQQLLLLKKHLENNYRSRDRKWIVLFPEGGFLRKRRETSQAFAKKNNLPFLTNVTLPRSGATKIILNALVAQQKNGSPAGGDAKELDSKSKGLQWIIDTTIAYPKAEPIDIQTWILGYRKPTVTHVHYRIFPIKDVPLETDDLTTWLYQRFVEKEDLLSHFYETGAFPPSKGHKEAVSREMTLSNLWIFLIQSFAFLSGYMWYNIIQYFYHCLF
Chain of UniProt Q9H6V9 (Q9H6V9 whole entry, looked up): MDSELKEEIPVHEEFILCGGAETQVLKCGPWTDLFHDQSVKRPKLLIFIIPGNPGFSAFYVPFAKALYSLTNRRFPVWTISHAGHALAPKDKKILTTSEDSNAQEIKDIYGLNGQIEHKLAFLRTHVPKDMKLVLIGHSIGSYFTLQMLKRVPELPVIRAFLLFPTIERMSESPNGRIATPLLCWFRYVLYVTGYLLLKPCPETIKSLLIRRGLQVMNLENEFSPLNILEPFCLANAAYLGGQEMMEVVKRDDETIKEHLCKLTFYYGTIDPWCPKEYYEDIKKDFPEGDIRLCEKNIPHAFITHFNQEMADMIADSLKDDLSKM
Chain of UniProt P13473 (P13473 whole entry, looked up): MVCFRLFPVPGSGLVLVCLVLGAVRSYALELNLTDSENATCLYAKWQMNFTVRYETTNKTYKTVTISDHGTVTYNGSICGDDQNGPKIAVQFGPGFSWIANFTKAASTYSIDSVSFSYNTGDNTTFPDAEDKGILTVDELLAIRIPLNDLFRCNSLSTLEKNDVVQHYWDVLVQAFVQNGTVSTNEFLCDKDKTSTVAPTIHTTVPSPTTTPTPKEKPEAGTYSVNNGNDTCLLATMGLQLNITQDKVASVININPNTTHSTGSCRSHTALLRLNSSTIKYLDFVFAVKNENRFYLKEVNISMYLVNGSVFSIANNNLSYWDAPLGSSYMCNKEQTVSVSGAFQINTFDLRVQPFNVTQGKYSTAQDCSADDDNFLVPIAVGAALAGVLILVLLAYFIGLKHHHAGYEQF
Chain of UniProt Q9UGP4 (Q9UGP4 whole entry, looked up): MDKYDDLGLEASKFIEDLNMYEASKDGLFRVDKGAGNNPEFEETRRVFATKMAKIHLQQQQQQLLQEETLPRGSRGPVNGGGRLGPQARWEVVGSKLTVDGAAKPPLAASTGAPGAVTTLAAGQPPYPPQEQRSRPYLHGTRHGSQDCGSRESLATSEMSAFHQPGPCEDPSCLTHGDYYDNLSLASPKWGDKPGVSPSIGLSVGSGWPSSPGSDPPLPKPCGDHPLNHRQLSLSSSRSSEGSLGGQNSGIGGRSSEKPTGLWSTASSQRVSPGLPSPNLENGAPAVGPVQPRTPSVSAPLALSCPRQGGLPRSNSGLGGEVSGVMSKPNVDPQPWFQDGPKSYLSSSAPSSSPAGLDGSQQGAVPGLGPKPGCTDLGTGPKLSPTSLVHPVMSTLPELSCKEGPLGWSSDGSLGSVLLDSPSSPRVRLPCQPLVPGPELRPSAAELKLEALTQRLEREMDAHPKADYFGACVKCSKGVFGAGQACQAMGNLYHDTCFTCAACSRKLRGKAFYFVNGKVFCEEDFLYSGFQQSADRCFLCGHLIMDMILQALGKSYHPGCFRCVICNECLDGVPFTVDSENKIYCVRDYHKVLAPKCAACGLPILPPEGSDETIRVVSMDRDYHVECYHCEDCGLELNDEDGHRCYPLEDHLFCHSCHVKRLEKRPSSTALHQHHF
Chain of UniProt Q9C0E8 (Q9C0E8 whole entry, looked up): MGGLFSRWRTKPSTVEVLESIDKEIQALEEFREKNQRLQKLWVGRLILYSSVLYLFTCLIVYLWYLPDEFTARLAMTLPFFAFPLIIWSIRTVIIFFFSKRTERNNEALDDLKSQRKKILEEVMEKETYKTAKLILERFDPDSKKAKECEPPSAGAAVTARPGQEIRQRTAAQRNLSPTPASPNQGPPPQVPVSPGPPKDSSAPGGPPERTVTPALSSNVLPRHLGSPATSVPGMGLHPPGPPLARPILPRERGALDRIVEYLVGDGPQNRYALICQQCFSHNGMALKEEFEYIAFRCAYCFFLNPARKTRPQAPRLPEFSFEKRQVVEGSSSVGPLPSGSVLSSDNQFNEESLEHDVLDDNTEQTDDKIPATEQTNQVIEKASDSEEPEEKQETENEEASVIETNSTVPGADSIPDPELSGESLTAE
Chain of UniProt Q96LU5 (Q96LU5 whole entry, looked up): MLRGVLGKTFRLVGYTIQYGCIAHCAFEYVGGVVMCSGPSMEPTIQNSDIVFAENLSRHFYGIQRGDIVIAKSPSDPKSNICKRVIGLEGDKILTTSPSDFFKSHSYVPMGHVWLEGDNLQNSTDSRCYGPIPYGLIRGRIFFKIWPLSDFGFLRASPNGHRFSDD
Chain of UniProt Q9Y496 (Q9Y496 whole entry, looked up): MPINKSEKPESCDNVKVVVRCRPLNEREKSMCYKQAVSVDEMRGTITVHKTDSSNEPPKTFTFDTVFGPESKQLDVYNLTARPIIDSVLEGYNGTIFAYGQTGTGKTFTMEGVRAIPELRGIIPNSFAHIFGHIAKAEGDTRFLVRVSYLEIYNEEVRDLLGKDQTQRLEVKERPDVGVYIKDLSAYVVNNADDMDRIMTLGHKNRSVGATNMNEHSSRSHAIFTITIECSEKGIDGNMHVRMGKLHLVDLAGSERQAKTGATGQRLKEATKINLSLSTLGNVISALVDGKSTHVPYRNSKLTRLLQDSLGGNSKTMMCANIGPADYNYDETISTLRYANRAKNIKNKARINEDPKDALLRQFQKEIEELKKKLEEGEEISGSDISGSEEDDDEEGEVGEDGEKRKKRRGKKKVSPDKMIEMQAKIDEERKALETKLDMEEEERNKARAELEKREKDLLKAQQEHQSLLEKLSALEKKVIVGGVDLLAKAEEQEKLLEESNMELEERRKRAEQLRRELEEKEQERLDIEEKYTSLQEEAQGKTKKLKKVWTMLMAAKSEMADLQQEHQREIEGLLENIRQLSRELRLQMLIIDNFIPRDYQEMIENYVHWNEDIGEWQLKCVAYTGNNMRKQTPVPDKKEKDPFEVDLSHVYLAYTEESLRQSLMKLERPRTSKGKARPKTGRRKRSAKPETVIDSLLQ
Chain of UniProt Q8WV07 (Q8WV07 whole entry, looked up): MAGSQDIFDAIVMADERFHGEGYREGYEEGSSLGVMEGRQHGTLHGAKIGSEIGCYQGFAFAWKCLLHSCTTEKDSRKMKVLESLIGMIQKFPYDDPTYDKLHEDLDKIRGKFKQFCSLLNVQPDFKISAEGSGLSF

Target	log2 fold change
LTV1 (UniProt Q96GA3)	0.17
LMNB1 (UniProt P20700)	0.131
LNPK (UniProt Q9C0E8)	-0.005
LDAH isoform 2 (UniProt Q9H6V9)	-0.137
IL27RA (UniProt Q6UWB1)	0.065
KIF2C (UniProt Q99661)	-0.033
LAMP2 (UniProt P13473)	-0.058
LMNB2 (UniProt Q03252)	0.1
MAP1LC3B2 (UniProt A6NCE7)	-0.062
METAP1D (UniProt Q6UB28)	-0.097
LIMD1 (UniProt Q9UGP4)	-0.007
MED17 (UniProt Q9NVC6)	0.019
KIF3A (UniProt Q9Y496)	-0.091
IKZF1 (UniProt Q13422)	-0.136
KSR1 (UniProt Q8IVT5)	0.033
MAIP1 (UniProt Q8WWC4)	-0.12
LPGAT1 (UniProt Q92604)	-0.021
LTO1 (UniProt Q8WV07)	-0.06
LARP4 isoform 4 (UniProt Q71RC2)	0.111
IMMP1L (UniProt Q96LU5)	-0.067
LRBA (UniProt P50851)	-0.06
LMBRD2 (UniProt Q68DH5)	-0.095
MAP2K2 (UniProt P36507)	-0.061

Reference: the supplement of paper PMC10849652
